{"source": "PubChem BioAssay (Tox21)", "note": "Results filed as inconclusive are left out. A call without a number means that no potency is given here. Active and inactive are the calls of the source. Calls come from the whole dose curve.", "data": [{"target": "Vitamin D3 receptor (Homo sapiens) (UniProt P11473)", "sequence (P11473 whole entry, looked up)": "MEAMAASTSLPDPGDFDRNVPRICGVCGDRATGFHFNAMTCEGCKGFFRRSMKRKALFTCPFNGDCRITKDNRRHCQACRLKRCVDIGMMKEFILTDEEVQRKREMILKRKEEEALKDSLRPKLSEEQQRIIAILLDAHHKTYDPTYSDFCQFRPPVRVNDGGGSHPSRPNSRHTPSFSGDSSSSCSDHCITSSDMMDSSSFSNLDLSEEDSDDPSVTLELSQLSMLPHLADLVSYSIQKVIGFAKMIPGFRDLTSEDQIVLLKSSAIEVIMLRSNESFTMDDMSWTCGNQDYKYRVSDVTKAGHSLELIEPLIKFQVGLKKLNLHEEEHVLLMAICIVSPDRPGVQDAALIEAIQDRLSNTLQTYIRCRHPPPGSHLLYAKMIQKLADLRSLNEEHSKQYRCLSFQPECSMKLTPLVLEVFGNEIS", "test": "qHTS assay to identify small molecule agonists of the vitamin D receptor (VDR) signaling pathway (AID 743222)", "conditions": "HEK293T VDR-UAS-bla, beta-lactamase FRET ratio, 16 h; series mostly up to 63.5 µM", "source_text": "National Center for Advancing Translational Sciences [NCATS]\nNIH Chemical Genomics Center [NCGC]\nU.S. Environmental Protection Agency [EPA]\nNational Institutes of Environmental Health Sciences [NIEHS]\nNational Toxicology Program [NTP]\nU.S. Food and Drug Administration [FDA]\nThe vitamin D receptor (VDR), a member of nuclear hormone receptor superfamily, plays a critical role in calcium homeostasis and bone metabolism. It is also involved in cell differentiation and growth, and thrombogenicity.\nTox21 Assay Protocol Summary:\nVDR-bla cells were dispensed at 2,000 cells/6 uL/well into black wall/clear-bottom 1536-well plates using a Multidrop Combi (Thermo Fisher Scientific, Waltham, MA) dispenser. After the assay plates were incubated at a 37C and 5% CO2 for 4 h, 23 nL of compounds dissolved in DMSO, positive controls or DMSO only was transferred to the assay plate by a Pintool station (Kalypsys, San Diego, CA). The plates were incubated at 37C and 5% CO2 for 16 h. After 1 uL of LiveBLAzerTM B/G FRET substrate was added using a Bioraptr Flying Reagent Dispenser (FRD) workstation (Beckman Coulter, Indianapolis, IN, USA), the plates were incubated at room temperature for 2 h, and fluorescence intensity was measured by an Envision plate reader (PerkinElmer, Shelton, CT).", "values": [{"molecule": "Clc1ccc(CO/N=C(\\Cn2ccnc2)c2ccc(Cl)cc2Cl)c(Cl)c1", "Potency": "inactive"}, {"molecule": "O=C(O)COc1nc(Cl)c(Cl)cc1Cl", "Potency": "inactive"}, {"molecule": "N#CSCSC#N", "Potency": "inactive"}, {"molecule": "O=c1ssc(Cl)c1Cl", "Potency": "inactive"}, {"molecule": "CN(C)CCc1c[nH]c2cccc(O)c12", "Potency": "inactive"}, {"molecule": "CCCCCCCCCBr", "Potency": "inactive"}, {"molecule": "Oc1cc(Cl)c(Cl)c(Cl)c1", "Potency": "inactive"}, {"molecule": "O=C/C(Cl)=C(/Cl)C(=O)O", "Potency": "inactive"}, {"molecule": "ClC(Cl)=C(c1ccc(Cl)cc1)c1ccc(Cl)cc1", "Potency": "inactive"}, {"molecule": "CC(C)CCCCCOC(=O)c1ccccc1C(=O)OCCCCCC(C)C", "Potency": "inactive"}, {"molecule": "CCCSP(=O)(OCC)SCCC", "Potency": "inactive"}, {"molecule": "CC(C)[C@H](C(=O)OC(C#N)c1cccc(Oc2ccccc2)c1)c1ccc(OC(F)F)cc1", "note": "(stereo not given in full)", "Potency": "inactive"}, {"molecule": "CCCN(CCC)CCc1c[nH]c2ccccc12", "Potency": "inactive"}, {"molecule": "CC(C)(C)c1ccc(CSc2cnn(C(C)(C)C)c(=O)c2Cl)cc1", "Potency": "inactive"}, {"molecule": "CN(C)C1CSSSC1", "Potency": "inactive"}, {"molecule": "N#CNC#N", "Potency": "inactive"}, {"molecule": "CC1(C)C(/C=C(\\Cl)C(F)(F)F)C1C(=O)OC(C#N)c1cccc(Oc2ccccc2)c1", "note": "(stereo not given)", "Potency": "inactive"}, {"molecule": "CC(C)(C)c1cc([N+](=O)[O-])cc(C(C)(C)C)c1O", "Potency": "inactive"}, {"molecule": "COP(=O)(OC)SCn1c(=O)oc2cc(Cl)cnc21", "Potency": "inactive"}, {"molecule": "O=C(Nc1ccc2[nH]ccc2c1)c1cc2cc(F)ccc2n1Cc1cccc(F)c1", "Potency": "inactive"}, {"molecule": "CCOP(=O)(NC(C)C)Oc1ccc(SC)c(C)c1", "note": "(stereo not given)", "Potency": "inactive"}, {"molecule": "N#CC(Cl)Cl", "Potency": "inactive"}, {"molecule": "C[C@@H]1CC[C@@]2(OC1)O[C@H]1[C@@H](O)[C@H]3[C@@H]4CC[C@H]5C[C@@H](O[C@@H]6O[C@H](CO)[C@H](O[C@@H]7O[C@H](CO)[C@@H](O)[C@H](O[C@@H]8OC[C@@H](O)[C@H](O)[C@H]8O)[C@H]7O[C@@H]7O[C@H](CO)[C@@H](O)[C@H](O[C@@H]8O[C@H](CO)[C@@H](O)[C@H](O)[C@H]8O)[C@H]7O)[C@H](O)[C@H]6O)[C@H](O)C[C@]5(C)[C@H]4CC[C@]3(C)[C@H]1[C@@H]2C", "Potency": "inactive"}, {"molecule": "O=C1NCN(c2ccccc2)C12CCN(CC1COc3ccccc3O1)CC2", "note": "(stereo not given)", "Potency": "inactive"}, {"molecule": "CC(=O)c1cc(C(C)(C)C)cc2c1CCC2(C)C", "Potency": "inactive"}, {"molecule": "c1ccc2c(c1)OCC(C1=NCCN1)O2", "note": "(stereo not given)", "Potency": "inactive"}, {"molecule": "C[C@H]1CC[C@@H]2[C@@H](C)[C@H]3[C@H](C[C@H]4[C@@H]5CC=C6CC(O[C@@H]7O[C@H](CO)[C@H](O)[C@H](O[C@@H]8O[C@H](CO)[C@@H](O)[C@H](O)[C@H]8O)[C@H]7O[C@H]7O[C@@H](C)[C@H](O)[C@@H](O)[C@H]7O)CC[C@]6(C)[C@H]5CC[C@]34C)N2C1", "note": "(stereo not given in full)", "Potency": "inactive"}, {"molecule": "COc1ccc(OC)c(CC(C)N)c1", "note": "(stereo not given)", "Potency": "inactive"}, {"molecule": "Cc1ccc(OP(=O)(Oc2ccccc2)Oc2ccccc2)cc1", "Potency": "inactive"}, {"molecule": "CC(C)OC(=O)C(O)(c1ccc(Cl)cc1)c1ccc(Cl)cc1", "Potency": "inactive"}, {"molecule": "CN(C)CCc1c[nH]c2ccc(O)cc12", "Potency": "inactive"}, {"molecule": "O=C(CBr)c1ccc(O)cc1", "Potency": "inactive"}, {"molecule": "ClCc1ccc(Cl)cc1Cl", "Potency": "inactive"}, {"molecule": "C1CCC2CCCCC2C1", "note": "(stereo not given)", "Potency": "inactive"}, {"molecule": "CCC(C)(C)C(=O)OC1=C(c2ccc(Cl)cc2Cl)C(=O)OC12CCCCC2", "Potency": "inactive"}, {"molecule": "FC(Cl)(Cl)Cl", "Potency": "inactive"}, {"molecule": "CCOP(=S)(OCC)OC(Cl)C(Cl)(Cl)Cl", "note": "(stereo not given)", "Potency": "inactive"}, {"molecule": "CC(C)(C)OO", "Potency": "inactive"}, {"molecule": "CCN(CC)c1c([N+](=O)[O-])cc(C(F)(F)F)c(N)c1[N+](=O)[O-]", "Potency": "inactive"}, {"molecule": "O=[N+]([O-])c1ccc2ccc3cccc4ccc1c2c34", "Potency": "inactive"}]}]}
